Bioassay records as filed in PubChem.
Shn3 3UTR inh: inhibitors of Schnurri-3 3'UTR reporter in osteoblasts | inhibition, % at 12.5 µM | Clone20 osteoblast Shn3 3'UTR firefly luciferase, 24 h | AID 588674 | 360,000 tested, 0.52% active;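 active means mean inhibition of at least 75% with every replicate also reaching 75%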
EWS-Fli inh: inhibitors of EWS/Fli oncoprotein transcriptional activity; inhibition, % at 12.6 µM; A673 NR0B1-luciferase reporter, viability-normalised; 350,000 tested, 0.67% active; AID 651661;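 active means mean inhibition of at least 50% after viability correction, with every replicate also passing that limit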;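 further: firefly luciferase signal divided by Alamar Blue viability fluorescence both relative to DMSO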
PAX8 inh HTS: PAX8 transcriptional activity inhibition; RMG-I TPO-luciferase reporter, SteadyGlo, 24 h; inhibition, % at 12.6 µM; 360,000 tested, 1.2% active; AID 652154;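 active means mean replicate inhibition at least 60% with every replicate also reaching 60%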;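 further: luciferase light reporting Pax8 driven TPO promoter activity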
LGR2 antag: inhibitors of bursicon-induced Drosophila LGR2 receptor cAMP signaling | 380,000 tested, 0.35% active | HEK293 LGR2, CRE-luciferase, bursicon-stimulated, 4 h | AID 720647 | inhibition, % at 9.99 µM;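 active means drop in luminescence signal, shown as inhibition above about 50% in the replicate tests, limit read from the data, passing the limit was not always enough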;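 further: agonist challenge used bursicon conditioned medium at about half maximal strength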
CF NFkB block: inhibitors of cystic fibrosis induced NF-kB; KKLEB NF-kB-GFP reporter, PAF-induced, GFP fluorescence overnight; inhibition, % at 5 µM; 360,000 tested, 0.86% active; AID 588850;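 active means at least 50% inhibition at 5 µM, scaled per plate between neutral and stimulator controls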;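 further: PAF is a Pseudomonas aeruginosa culture filtrate used as stimulus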
KKLEB tox: counter-screen for CF NF-kB inhibitors: cytotoxicity; KKLEB CF airway cells viability, ATPlite luminescence, overnight; active compounds read low; cells stimulated with P. aeruginosa culture filtrate; 360,000 tested, 0.36% active; activity change (cytotoxicity), % at 5 µM;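 active means corrected activity change at or below -50% at 5 µM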
A number is an active result; – = inactive; ? = inconclusive; · = no result shown; ! = not active in a repeat. A selection: hits, their analogues and other compounds. The true share with any hit is near 2%.

SMILES	Shn3 3UTR inh	EWS-Fli inh	PAX8 inh HTS	LGR2 antag	CF NFkB block	KKLEB tox
COC(=O)[C@]12C[C@H](CC(=O)NCc3ccc(OC)c(OC)c3)C(=O)N(Cc3ccc4c(c3)OCO4)C1=C[C@H](C(C)(C)C)O[C@@H]2C	·	–	79.2	–	·	·
Cc1ccc(NC(=O)C2CCCN(S(=O)(=O)c3cccc4nonc34)C2)cc1 (stereo unspecified)	–	–	–	–	–	–
O=C(N[C@H]1CC[C@@H](CCNC(=O)c2cnccn2)O[C@@H]1CO)c1ccc2c(c1)OCO2	·	–	–	–	·	·
CCCC#Cc1ccc2c(c1)O[C@@H](CN(C)Cc1ccncc1)[C@@H](C)CN([C@@H](C)CO)S2(=O)=O	·	–	·	–	·	·
Cc1nc2nc(SCC(=O)c3cccc([N+](=O)[O-])c3)[nH]c2cc1Br	–	·	–	–	–	–
Cc1ccc(C(=O)C2CCNCC2)cc1	–	·	–	·	–	–
CSc1ccccc1C(=O)Nc1nc2ccccc2[nH]1	–	–	–	–	–	–
CC1=NN(c2ccc(Cl)cc2)C(=O)C1C(c1ccccc1O)c1c(C)[nH]n(-c2ccc(Cl)cc2)c1=O (stereo unspecified)	–	·	·	·	65	-50
COc1ccc2c3c([nH]c2c1)[C@@H](CO)N(C(=O)C1CC1)CC31CN(Cc2nccs2)C1	·	–	86	–	·	·
COc1ccc([Si](C)(C)[C@@H]2[C@@H](CCO)O[C@]3(C(=O)N(Cc4ccccc4)c4ccc(N5C(=O)c6cccc7cccc5c67)cc43)[C@H]2C)cc1	·	–	88.0	·	·	·
C[C@@H]1CN([C@H](C)CO)C(=O)c2cc(NS(=O)(=O)c3cccs3)ccc2O[C@@H](C)CCCCO[C@H]1CN(C)CC1CC1	·	–	–	–	·	·
Cc1cc(C)c(C(N)=O)c(SCC(=O)c2cc(C)n(-c3cc(C)on3)c2C)n1	90	–	–	–	–	–
COc1ccc(-c2nn(-c3ccccc3)cc2/C=N/Nc2ccc(S(N)(=O)=O)cc2[N+](=O)[O-])cc1OC	–	–	–	–	58.2	-66.2
COc1ccc(S(=O)(=O)NCc2ccccn2)cc1NC(=O)c1ccc(Cl)cc1	–	–	–	–	–	–
O=C(O)/C=C/C(=O)c1ccc2c(c1)CCc1ccccc1-2	–	?	–	–	64.1	–
Nc1ccc(N(c2ccccc2)c2ccc(N)cc2)cc1	–	·	–	·	87.0	–
C[C@@H]1CN([C@H](C)CO)S(=O)(=O)c2ccc(-c3ccc(C(=O)N(C)C)cc3)cc2O[C@H]1CN(C)C(=O)C1CCC1	·	–	–	–	·	·
CC(=O)c1ccc(Nc2c3c(nc4ccccc24)CCCC3)cc1	–	71	–	–	–	–
Fc1ccccc1/C=C/c1ccc2ccccc2n1	–	·	·	90	–	–
C[C@@H]1CN([C@H](C)CO)C(=O)c2cc(NC(=O)CCC(F)(F)F)ccc2O[C@@H](C)CCCCO[C@@H]1CN(C)S(=O)(=O)c1ccc(F)cc1	·	–	–	–	·	·
CO[C@H]1CN(C)C(=O)c2ccc(NC(C)=O)cc2OC[C@H](C)N(Cc2ccncc2)C[C@@H]1C	·	–	·	–	·	·
C=CCNC(=O)[C@H]1[C@@H]2C(=O)O[C@@H](c3ccccc3)[C@@H](c3ccccc3)N2[C@@H](c2ccc(OCCO)cc2)[C@]12C(=O)Nc1ccc(C#CCC(C(=O)OC)C(=O)OC)cc12	·	–	–	·	·	·
O=C(Nc1ccc(C(F)(F)F)cc1)N1C[C@@H]2N[C@H](C1)C2c1ccc(-c2ccccc2)cc1 (stereo partly specified)	·	–	108	–	·	·
NC(N)=N/N=C/c1ccc(Br)cc1	–	56.0	–	–	–	–
CN1C(=O)c2cc(NC(=O)c3ccc4c(c3)OCO4)ccc2OC[C@@H]2O[C@H](CC(=O)O)CC[C@@H]21	·	–	–	–	·	·
SMILES	Shn3 3UTR inh	EWS-Fli inh	PAX8 inh HTS	LGR2 antag	CF NFkB block	KKLEB tox
CCOC(=O)c1cc(NC(=O)c2ccc(Cl)cc2)c(=O)n2c1oc1ccc(Cl)cc12	–	–	·	–	–	-58
O=C1c2ccc3c4c(ccc(c24)C(=O)N1c1cccc(O)c1)CC3	–	–	–	–	–	–
CC(C)C#Cc1cnc2c(c1)C(=O)N([C@@H](C)CO)C[C@H](C)[C@@H](CN(C)C(=O)c1ccccn1)O2	·	–	·	–	·	·
C[C@@H]1CCCCO[C@@H](CN(C)S(=O)(=O)c2ccccc2)[C@H](C)CN([C@H](C)CO)C(=O)c2cc(NC(=O)Nc3ccc(C(F)(F)F)cc3)ccc2O1	·	–	89	–	·	·
CCOCCCNC(=O)/C(C#N)=C/c1ccc([N+](=O)[O-])o1	98	–	–	?	–	–
CCCN(C)C[C@H]1OCCCC[C@H](C)Oc2ccc(NS(=O)(=O)c3c(C)noc3C)cc2C(=O)N([C@@H](C)CO)C[C@@H]1C	·	–	–	–	·	·
Cc1cc(C(=O)Nc2cccc3c2O[C@@H](CN(C)Cc2ccc(-c4ccccc4)cc2)[C@H](C)CN([C@H](C)CO)C3=O)n(C)n1	·	–	69.8	–	·	·
c1ccc(COc2ccc(OCCCN3CCCC3)cc2)cc1	–	–	67	?	–	–
COc1cccc(CNC(=O)C[C@@H]2CC[C@@H](NC(C)=O)[C@H](CO)O2)c1	·	–	–	–	·	·
CCC(=O)N[C@H]1CC[C@@H](CC(=O)NCc2ccccc2F)O[C@@H]1CO	·	–	–	–	·	·
COc1ccc(CC(N)c2csc(NC(=O)c3cc(C(C)(C)C)nn3Cc3ccccc3)n2)cc1 (stereo unspecified)	94	–	–	–	58	-52
Cc1ccc(-c2ccc3c(c2)O[C@@H](CN(C)Cc2ccccn2)[C@H](C)CN([C@@H](C)CO)S3(=O)=O)cc1	·	–	·	–	·	·
CC(C)(C)OC(=O)NCCCCCNC(=O)c1nc[nH]c1C(=O)NCCCCCNC(=O)OC(C)(C)C	–	–	–	101.6	–	–
Cc1ccc(S(=O)(=O)Nc2ccc3c(c2)C(=O)N([C@@H](C)CO)C[C@H](C)[C@H](CN(C)C(=O)Nc2c(C)noc2C)OCCCC[C@@H](C)O3)cc1	·	·	–	–	·	·
COc1ccc(-c2ccc3c(c2)[C@H]2[C@H](CCN2S(=O)(=O)c2ccc(F)cc2)[C@H](CO)N3C)cc1	·	–	94	–	·	·
O=C1NC(Cc2ccc(O)cc2)c2nc3ccc(F)cc3c(=O)n2-c2cc3ccccc3cc21 (stereo unspecified)	–	64	–	–	–	–
Cn1c(=O)[nH]c(=O)c2c1nc(Br)n2Cc1cccc(Br)c1	–	56	73	–	–	–
C=CCn1cc(/C=C/c2cc[n+](C)cc2)c2ccccc21	–	–	93	–	–	–
CN1C(=O)c2cc(NC(=O)C3CCC3)ccc2OC[C@@H]2O[C@H](CC(=O)NCc3ccccc3F)CC[C@H]21	·	–	–	–	·	·
Brc1ccc2ncnc(Nc3ccc(N4CCOCC4)cc3)c2c1	–	·	·	–	67	–
